Data published in PubChem BioAssay (EPA / NIEHS).
Activity calls are given as the source filed them. How the source made its calls: active means hit-call score of the fitted dose curve at least 0.9, where 1 is the maximum; inactive means score below 0.9.

Assays:
[1] = target: Bile acid receptor (Homo sapiens) (UniProt Q96RI1); test: ATG_IR1_CIS: Attagene CIS-FACTORIAL HepG2 Assay for human Nuclear Receptor Subfamily 1 Group H Member 4 (NR1H4), IR1 submotif (AID 2282946); settings: IR1 reporter transcription, actives raise or lower the signal
Outline: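 Transient MRTU transfection, HepG2; 24 h dosing; RNA → RT-PCR → 6-FAM primer extension → HpaI digest → capillary electrophoresis fluorescence. Gain/loss of signal fitted relative to DMSO.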

[2] = ATG_GRE_CIS: Attagene CIS-FACTORIAL HepG2 Assay for human Glucocorticoid Response Elements (GRE) (AID 2282947); settings: HepG2 GRE cis-reporter, Attagene multiplex mRNA; actives raise or lower the signal
Outline: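 HepG2 cells transiently transfected with multiple cis-promoter reporter units measure endogenous TF activity; 24 h compound exposure. Reporter mRNA quantified by RT-PCR, FAM labelling, HpaI digestion and capillary electrophoresis; bidirectional fit vs DMSO baseline.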

[3] = ATG_ISRE_CIS: Attagene CIS-FACTORIAL HepG2 Assay for human Interferon Regulatory Factor 1 (IRF1) binding to an Interferon-Stimulated Response Element (ISRE) (AID 2282948); settings: HepG2 ISRE cis-reporter (Attagene), mRNA transcription readout; actives raise or lower the signal
Outline: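 HepG2 cells transiently transfected with multiplexed cis-promoter reporter units; after 24 h compound exposure, reporter mRNA quantified by RT-PCR, FAM labelling, HpaI digestion and capillary electrophoresis. Bidirectional fit versus DMSO baseline.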

[4] = ATG_M_32_CIS: Attagene CIS-FACTORIAL HepG2 Assay for M32 Transcription Factor (Internal Marker) (AID 2282949); settings: HepG2 Attagene cis-factorial M32 reporter, mRNA; actives raise or lower the signal;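 further: background control marker of the multiplexed CIS panel rather than a real target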
Outline: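 Internal background marker read-out: RT-PCR/capillary electrophoresis fluorescence of reporter transcripts from transiently transfected HepG2 cells after 24 h chemical exposure. Activity fitted bidirectionally relative to DMSO negative control.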

[5] = ATG_M_06_CIS: Attagene CIS-FACTORIAL HepG2 Assay for M06 Transcription Factor (Internal Marker) (AID 2282950); settings: HepG2 Attagene CIS-FACTORIAL M06 internal marker reporter; actives raise or lower the signal
Outline: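 HepG2 cells transiently transfected with cis-regulated multiple reporter transcription units were exposed to chemical for 24 h; reporter mRNA was quantified by RT-PCR, 6-FAM primer labelling, HpaI digestion and capillary electrophoresis, fitted bidirectionally against DMSO.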

[6] = target: Hypoxia-inducible factor 1-alpha (Homo sapiens) (UniProt Q16665); test: ATG_HIF1a_CIS: Attagene CIS-FACTORIAL HepG2 Assay for human Hypoxia Inducible Factor 1 (HIF1A) (AID 2282951); settings: HepG2 Attagene cis-factorial HIF1a reporter transcription; actives raise or lower the signal
Outline: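 HepG2, transient cis-reporter library, 24 h dosing. RNA → RT (oligo dT) → PCR → 6-FAM primer extension → HpaI → CE. Bidirectional curve fit vs DMSO.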

[7] = target: Hepatocyte nuclear factor 6 (Homo sapiens) (UniProt Q9UBC0); test: ATG_HNF6_CIS: Attagene CIS-FACTORIAL HepG2 Assay for human Hepatocyte Nuclear Factor 6 (HNF6) (AID 2282952); settings: HepG2 Attagene cis-factorial HNF6 reporter transcription; actives raise or lower the signal
Outline: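 HepG2 cells transiently transfected with cis-element-driven multiple reporter transcription units, dosed 24 h; reporter mRNA quantified by RT-PCR, FAM primer extension, HpaI digestion and capillary electrophoresis; bidirectional fit versus DMSO baseline.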

[8] = ATG_MRE_CIS: Attagene CIS-FACTORIAL HepG2 Assay for human Metal Responsive Element (MRE) (AID 2282954); settings: HepG2 MRE cis-reporter transcription, Attagene multiplex; actives raise or lower the signal
Outline: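 HepG2 cells transiently transfected with multiple cis-element reporter units measure endogenous MTF1-driven transcription. After 24 h compound exposure, reporter mRNA is quantified by RT-PCR with 6-FAM labelling, HpaI digestion and capillary electrophoresis; bidirectional fits versus DMSO.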

[9] = ATG_PBREM_CIS: Attagene CIS-FACTORIAL HepG2 Assay for human Phenobarbital-responsive Enhancer Module (PBREM) (AID 2282955); settings: HepG2 PBREM cis-reporter, Attagene multiplexed transcription; actives raise or lower the signal
Outline: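 HepG2, transient MRTU transfection, 24 h dosing; RNA → oligo(dT) RT → PCR → 6-FAM extension → HpaI → CE. Bidirectional fit vs DMSO.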

[10] = target: Heat shock factor protein 1 (Homo sapiens) (UniProt Q00613); test: ATG_HSE_CIS: Attagene CIS-FACTORIAL HepG2 Assay for human Heat Shock Transcription Factor 1 (HSE) (AID 2282953); settings: HepG2 HSE cis-reporter, Attagene RNA transcription; actives raise or lower the signal
Outline: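 HepG2 cells transiently transfected with multiple reporter transcription units under cis-regulatory promoter control, measuring endogenous transcription factor activity. After 24 h chemical exposure, reporter mRNA quantified by RT-PCR, fluorescent labelling, HpaI digestion and capillary electrophoresis; bidirectional fit versus DMSO.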

Measured: AC50

Hypoxia-inducible factor 1-alpha (Homo sapiens), sequence (Q16665 whole entry, looked up): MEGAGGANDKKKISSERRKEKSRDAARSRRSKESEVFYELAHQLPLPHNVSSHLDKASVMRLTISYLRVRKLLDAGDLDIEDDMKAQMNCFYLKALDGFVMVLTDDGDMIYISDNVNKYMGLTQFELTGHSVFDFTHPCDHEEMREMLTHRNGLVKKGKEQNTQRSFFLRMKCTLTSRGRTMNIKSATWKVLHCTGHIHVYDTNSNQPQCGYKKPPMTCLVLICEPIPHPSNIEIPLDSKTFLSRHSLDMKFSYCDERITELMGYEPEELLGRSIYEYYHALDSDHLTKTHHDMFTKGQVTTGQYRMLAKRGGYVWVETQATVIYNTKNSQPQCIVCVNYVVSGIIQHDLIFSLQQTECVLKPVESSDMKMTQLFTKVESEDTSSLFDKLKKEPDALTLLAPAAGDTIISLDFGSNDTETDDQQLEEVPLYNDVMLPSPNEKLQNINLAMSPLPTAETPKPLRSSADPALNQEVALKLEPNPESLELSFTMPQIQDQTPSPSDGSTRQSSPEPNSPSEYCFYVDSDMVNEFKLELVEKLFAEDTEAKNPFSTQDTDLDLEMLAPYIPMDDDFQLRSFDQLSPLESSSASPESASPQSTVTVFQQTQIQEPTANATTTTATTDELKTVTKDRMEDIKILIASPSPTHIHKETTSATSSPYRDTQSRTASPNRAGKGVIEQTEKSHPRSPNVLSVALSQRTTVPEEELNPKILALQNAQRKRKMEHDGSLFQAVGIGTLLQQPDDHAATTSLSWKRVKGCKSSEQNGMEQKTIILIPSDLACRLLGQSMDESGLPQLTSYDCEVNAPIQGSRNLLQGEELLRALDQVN
Hepatocyte nuclear factor 6 (Homo sapiens), sequence (Q9UBC0 whole entry, looked up): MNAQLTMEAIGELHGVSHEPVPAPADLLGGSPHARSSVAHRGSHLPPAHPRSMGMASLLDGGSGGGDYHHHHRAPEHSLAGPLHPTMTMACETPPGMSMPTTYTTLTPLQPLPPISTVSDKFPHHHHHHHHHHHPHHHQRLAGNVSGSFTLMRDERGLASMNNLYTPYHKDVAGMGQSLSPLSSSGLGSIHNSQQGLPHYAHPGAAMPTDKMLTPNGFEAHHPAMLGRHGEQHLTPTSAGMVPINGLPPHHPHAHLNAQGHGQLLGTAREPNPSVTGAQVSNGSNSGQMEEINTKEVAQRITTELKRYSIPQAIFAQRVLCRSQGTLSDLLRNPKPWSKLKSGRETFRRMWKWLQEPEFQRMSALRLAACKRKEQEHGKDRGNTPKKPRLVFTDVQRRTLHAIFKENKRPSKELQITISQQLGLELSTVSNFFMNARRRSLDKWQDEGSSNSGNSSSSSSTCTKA
Heat shock factor protein 1 (Homo sapiens), sequence (Q00613 whole entry, looked up): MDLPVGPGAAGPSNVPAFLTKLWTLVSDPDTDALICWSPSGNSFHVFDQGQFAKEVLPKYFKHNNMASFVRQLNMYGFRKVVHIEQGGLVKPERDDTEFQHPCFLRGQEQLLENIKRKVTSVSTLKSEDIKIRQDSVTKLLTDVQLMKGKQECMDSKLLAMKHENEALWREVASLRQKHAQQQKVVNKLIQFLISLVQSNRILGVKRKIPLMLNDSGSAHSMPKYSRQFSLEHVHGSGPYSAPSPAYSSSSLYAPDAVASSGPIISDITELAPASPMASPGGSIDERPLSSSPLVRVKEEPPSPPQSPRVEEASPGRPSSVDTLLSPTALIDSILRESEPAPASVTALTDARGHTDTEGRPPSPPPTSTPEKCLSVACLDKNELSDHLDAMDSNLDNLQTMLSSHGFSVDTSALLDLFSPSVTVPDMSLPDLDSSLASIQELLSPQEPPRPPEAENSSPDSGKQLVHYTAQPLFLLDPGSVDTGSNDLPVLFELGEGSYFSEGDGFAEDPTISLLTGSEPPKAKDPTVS
Bile acid receptor (Homo sapiens), sequence (Q96RI1 whole entry, looked up): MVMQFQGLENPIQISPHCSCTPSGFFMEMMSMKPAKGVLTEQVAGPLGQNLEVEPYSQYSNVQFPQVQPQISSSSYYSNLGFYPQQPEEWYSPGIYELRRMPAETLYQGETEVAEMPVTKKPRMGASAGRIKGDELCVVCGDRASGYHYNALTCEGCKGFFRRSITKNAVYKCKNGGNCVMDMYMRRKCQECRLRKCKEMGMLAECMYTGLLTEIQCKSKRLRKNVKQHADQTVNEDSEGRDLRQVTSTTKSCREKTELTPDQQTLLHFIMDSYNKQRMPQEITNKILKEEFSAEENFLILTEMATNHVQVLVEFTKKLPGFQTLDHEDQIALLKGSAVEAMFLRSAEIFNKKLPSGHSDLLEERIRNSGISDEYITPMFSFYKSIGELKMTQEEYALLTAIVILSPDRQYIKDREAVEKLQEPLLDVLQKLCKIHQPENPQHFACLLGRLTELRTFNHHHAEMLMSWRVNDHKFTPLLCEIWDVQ

CC(C)(C#N)c1cc(Cn2cncn2)cc(C(C)(C)C#N)c1
not listed: [10]
inactive: all other assays above

CCc1c(C)cc(N)c(CC)c1N
not listed: [6] | [10]
inactive: all other assays above

CC(C)(C)C(=O)c1ccccc1
not listed: [6]
inactive: all other assays above

c1cc(C(c2ccc(OCC3CO3)cc2)c2ccc(OCC3CO3)cc2)ccc1OCC1CO1 (stereo unspecified)
active: [3] 14.7 µM | [6] 56.4 µM | [7] 25.3 µM | [10] 12.5 µM | [8] 13.4 µM
inactive: [1] | [2] | [5]

C=CC(C)(C)O
not listed: [6]
inactive: all other assays above

OCc1cccnc1
not listed: [6] | [8]
inactive: all other assays above

CCCC(=O)c1cc(O)c(O)cc1O
not listed: [10]
inactive: all other assays above

BrC1CCC(Br)C(Br)CCC(Br)C(Br)CCC1Br (stereo unspecified)
active: [3] 87 µM | [7] 87 µM | [8] 49.2 µM
not listed: [10]
inactive: all other assays above

CC1=CC(=O)NS(=O)(=O)O1
not listed: [8] | [10]
inactive: all other assays above

COc1c(Cl)c(Cl)c(Cl)c(Cl)c1Cl
not listed: [8]
inactive: all other assays above

CCCc1c(OCCCOc2ccc(OCC(=O)O)cc2)ccc(C(C)=O)c1O
active: [10] 150 µM | [8] 79.2 µM
not listed: [6] | [9]
inactive: all other assays above

Cc1cccc(C)c1C
not listed: [4] | [8]
inactive: all other assays above

CC(=O)OCCC(C)CC(C)(C)C (stereo unspecified)
not listed: [10]
inactive: all other assays above

CC(CCO)CCc1ccccc1 (stereo unspecified)
not listed: [9] | [10]
inactive: all other assays above

N#Cc1ccccc1
not listed: [6]
inactive: all other assays above

C=CCOC(=O)CCC1CCCCC1
not listed: [10]
inactive: all other assays above

N#Cc1nc(Cl)c(Cl)c(Cl)c1Cl
inactive: [2] | [5] | [9]
active: [1] 4.18 µM | [3] 2.79 µM | [6] 3.71 µM | [7] 5.48 µM | [10] 5.66 µM | [8] 2.63 µM
